Results on 24 compounds are retold here after PubChem BioAssay AID1347056 (Sanford-Burnham Center for Chemical Genomics, 2019).

SMILES strings stand for the structures. The whole screen tested about 360,000 compounds, of which about 3,600 (1%) were called active. For the sample, actives were picked, then their nearest neighbours and some compounds at random. Unmarked numbers belong to inactive results.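 The calls were made as follows: active = compounds whose plate-normalised and pattern-corrected inhibition of the luciferase reporter signal at the single screening dose is 50% or more; inactive = the rest.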

This assay in a line: inhibitors of TROY-driven NF-kB signaling, primary screen, Q293 LMP1-TROYcd cells, NF-kB luciferase, uHTS (AID 1347056). To be noted: Q293 LMP1-TROYcd NF-kB luciferase reporter, 4 h; at 10 µM; stronger effect = higher value.
On to `Cc1cccc(N2CCN(C(c3ccccc3)c3nnnn3CC3CCCO3)CC2)c1C` (centres undefined), for which the inhibition was -7.74%.

Regarding `CC(C)CCNC(=O)c1ccc2c(Cl)c3c(nc2c1)CCC3`, the inhibition was 55.3% (active). As for `C(=N\Nc1ccc2ccccc2n1)/c1ccc2c(c1)OCO2`, the figure is 69.8% (active). As for `Cc1ccc(C(=O)Nc2ccc3c(c2)OCCO3)cc1S(=O)(=O)N1CCOCC1`, the figure is -52%; as for `O=C1NC(c2ccncc2)Nc2sc3c(c21)CCCC3` (centres undefined), -12.2%. Then `Cc1nc(Nc2ccc3c(c2)OCCO3)c2nnn(Cc3ccccc3Cl)c2n1`, with 82.3% (active); and `COc1ccccc1CNC(=O)CN1CCC(n2cnc3cc(F)ccc32)CC1`, with 2.42%. Turning to `COC(c1ccccc1)(c1ccccc1)C(Oc1nc(C)cc(C)n1)C(=O)O` (centres undefined), the inhibition is 4.6%. As for `CCOC(=O)c1c(C)oc2cc(Sc3ccccc3)c(O)c(O)c12`, the figure is -45.5%. As for `COc1ccc(C(=O)Nc2c(N)nc(SCC(=O)Nc3ccc(C(C)=O)cc3)[nH]c2=O)cc1`, the inhibition was -11%.

For `COC(=O)c1c(C)[nH]c(C(=O)/C=C/c2ccc(Cl)cc2)c1C`, the inhibition was -12.1%. Then `COc1ccc([N+](=O)[O-])cc1NC(=O)c1ccc(N(Cc2ccccc2C)S(C)(=O)=O)cc1`, with 13.5%; and `Cc1ccccc1NS(=O)(=O)CCCCC(Cl)(Cl)Cl`, with 5.02%. In the case of `Cc1cccc(NC(=O)Cn2cc(C(=O)c3ccco3)c3ccccc32)c1`, the inhibition was 8.41%. Then `COc1ccc(C(C#N)=C2C=CC(=NO)c3ccccc32)cc1`, with 69.6% (active); and `Cc1cccc(CC(=O)N2CCN=C2SCc2ccc([N+](=O)[O-])cc2)c1`, with -7.77%.

Consider `CCn1c(SCc2cccc(C(=O)O)c2)nnc1-c1ccc(Cl)cc1`, for which the inhibition is 6.17%.

`Cc1cccc2nc(CSc3nc4[nH]ncc4c(=O)n3-c3cccc(Cl)c3)cc(=O)n12`: the inhibition was 35.3%. As for `O=C(NCc1ccc(F)cc1)c1cc(C2CCCCN2C(=O)c2cccs2)on1` (centres undefined), the figure is -13.9%; as for `O=C(NC1CC1)c1cccc(Br)c1`, 79.2% (active); as for `Cc1nc(Nc2ccccc2F)c2nnn(Cc3ccccc3Cl)c2n1`, -1.4%.

For the compound `CC(=O)Nc1ccc(NC(=O)C(C)OC(=O)c2ccccc2C(=O)c2ccc(Cl)c([N+](=O)[O-])c2)cc1` (centres undefined), the inhibition was 51% (active). Turning to `CC1(c2ccccc2)NC(=O)N(CC(=O)Nc2cc(Cl)ccc2N2CCOCC2)C1=O` (centres undefined), the inhibition is -24.9%.

`CC1CCN(C(=O)c2ccc3c(=O)n4c(nc3c2)CCCCC4)CC1`: the inhibition was 5.45%.
